Screens as filed in PubChem BioAssay.
HepG2 viability: kills HepG2 cells in TGF-b inhibitor counter-screen | AID 588856 | 0.76% of 410,000 active | Potency, µM (top dose mostly 46.1 µM), most hits filed as cytotoxic | HepG2 CAGA-GFP viability, ATP luminescence, 18 h
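HepG2 CAGA-GFP cells (1000/well, DMEM with 1% FBS) received compound, then TGF-beta at 500 pg/mL final, and were incubated 18 hours at 37 degrees C. Viability was read by CellTiter-Glo luminescence. Media-only wells were set as complete cell-killing and DMSO as no toxicity.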
TDP1 inh: TDP1 (human) enzyme inhibition | Q9NUW8 | recombinant TDP1, AlphaScreen DNA substrate cleavage | Potency, µM (doses to about 130 µM), actives largely listed as inhibitors | 0.28% of 350,000 active; also: nearly all actives have a fitted effect of over 40% in size
Target sequence (Q9NUW8 whole entry, looked up): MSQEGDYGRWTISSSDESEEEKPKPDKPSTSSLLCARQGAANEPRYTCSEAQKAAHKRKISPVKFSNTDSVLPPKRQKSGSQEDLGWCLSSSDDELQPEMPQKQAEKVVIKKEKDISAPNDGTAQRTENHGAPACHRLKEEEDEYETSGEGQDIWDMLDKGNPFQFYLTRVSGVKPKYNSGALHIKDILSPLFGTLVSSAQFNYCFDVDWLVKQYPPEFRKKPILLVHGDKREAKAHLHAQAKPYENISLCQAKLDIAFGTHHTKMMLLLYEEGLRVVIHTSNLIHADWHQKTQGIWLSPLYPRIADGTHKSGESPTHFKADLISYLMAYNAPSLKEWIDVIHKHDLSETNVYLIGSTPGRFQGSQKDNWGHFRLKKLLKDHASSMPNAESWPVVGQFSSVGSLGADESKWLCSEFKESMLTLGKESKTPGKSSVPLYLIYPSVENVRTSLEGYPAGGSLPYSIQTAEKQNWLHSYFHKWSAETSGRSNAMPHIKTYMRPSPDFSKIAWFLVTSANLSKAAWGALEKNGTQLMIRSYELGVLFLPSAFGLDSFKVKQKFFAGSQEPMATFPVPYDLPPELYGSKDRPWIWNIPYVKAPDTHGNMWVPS
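Here, a 5' biotin and 3' phosphotyrosine-FITC DNA oligonucleotide reports Tdp1 activity: intact substrate bridges AlphaScreen beads, while cleavage leaves a 3' phosphate and drops signal. All incubations at room temperature.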
TDP1 cell CPT: growth inhibition of DT40 Tdp1-/-;hTDP1 cells with camptothecin (screen for TDP1 inhibitors) | chicken DT40 Tdp1-/-;hTDP1 cells + 20 nM CPT, ATP luminescence, 48 h | Potency, µM (top dose mostly 46.2 µM), usual class: inhibitors | 12% of 420,000 active; also: nearly all actives have a fitted effect of over 55% in size
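Chicken DT40 Tdp1-/- cells complemented with human TDP1, 400 cells/well, exposed to compounds plus 20 nM camptothecin for at least 48 h at 37 C; viability read as ATP content by CellTiter-Glo luminescence.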
IL1B secr inh: inflammasome signaling inhibition, IL-1 beta readout; THP-1 LPS/ATP IL-1B secretion, AlphaLISA, 16 h; stronger effect = lower value; activity change, % at 57.5 µM; 4.7% of 360,000 active; in the data active = activity change below about -50%; inconclusive = mostly about -30% to -49%
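Secreted IL-1B measured by AlphaLISA bead assay after 16 h compound exposure of THP-1 cells; compounds (final up to 57.5 uM) added 1 h before LPS (250 ng/mL) and ATP (1.25 mM) stimulation; lower signal means less secretion.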
DT40 TDP1 no CPT: qHTS for Inhibitors of human tyrosyl-DNA phosphodiesterase 1 (TDP1): qHTS in cells in absence of CPT. 15% of 420,000 active. Potency, µM (doses to about 46.2 µM), most hits filed as inhibitors. DT40 Tdp1-/- hTDP1 cells, no CPT, ATP luminescence, 48 h; also: nearly all actives have a fitted effect of over 55% in size
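Compound effects on proliferation are scored in DT40 Tdp1-/-;hTDP1 cells in the absence of CPT. ATP levels (CellTiter-Glo luminescence) are recorded after a ≥48 hr, 37 °C incubation.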
TGFb inhibitor: inhibitors of TGF-b signaling. HepG2 CAGA-GFP TGF-b/SMAD3 reporter, GFP fluorescence, 18 h; TGF-beta stimulated, 500 pg/mL final. Potency, µM (series often up to 46.1 µM), actives largely listed as inhibitors. 1.2% of 410,000 active. AID 588855; also: nearly all actives have a fitted effect of over 65% in size
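GFP signal (ex488/em500-530) from TGF-beta-stimulated HEPG2 CAGA-GFP cells, 500 pg/mL final, 18 h at 37 degrees C in DMEM plus 1% FBS, normalized to unstimulated and DMSO-stimulated controls.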
Each line names hits and unclear results; the compound was inactive in the other large screens. Shown are actives, neighbours in structure and some others; about 19% of the full set was active somewhere. Unless noted, calls follow the shape of the dose curve; as a rule, active = well fitted curve in the direction sought with a large enough effect; inconclusive = small, poorly fitted or top-dose-only effect, or another doubt; inactive = no such curve, though single readings can be large; an effect the other way counts as inactive or inconclusive.

Cc1ccc2cc(NC(=O)c3ccc(C(C)(C)C)cc3)ccc2n1	TDP1 cell CPT inconclusive, IL1B secr inh -101, DT40 TDP1 no CPT inconclusive (no result: TDP1 inh)
CCN(CC)c1ccc(NC(=O)COc2ccccc2C#N)cc1S(=O)(=O)Nc1ccccc1OC	TDP1 cell CPT 2.59µM, DT40 TDP1 no CPT 2.31µM
CC(C)CC(=O)Nc1ccnn1C1CCN(C(=O)c2ccc(F)cc2Cl)CC1	DT40 TDP1 no CPT inconclusive
O=C(c1c(F)cccc1F)N(Cc1ccccc1)Cc1ccccc1	TDP1 inh inconclusive, TDP1 cell CPT 11.6µM, IL1B secr inh inconclusive, DT40 TDP1 no CPT 11.6µM
CC(C)[C@H](NC(N)=O)C(=O)Nc1cccc(S(=O)(=O)NC2=NCCCCC2)c1	none
COc1ccccc1NC(=O)c1c([N+](=O)[O-])cnn1C	TDP1 inh 1.4µM
CC(=O)Nc1ccc(Sc2ccccc2C(=O)O)cn1	none (no result: TDP1 inh)
Cc1c(C)n(Cc2ccccc2)c2ccc(C(=O)N3CCN(c4ccccc4)CC3)cc12	TDP1 cell CPT inconclusive, DT40 TDP1 no CPT inconclusive (no result: IL1B secr inh)
COc1cc([N+](=O)[O-])cc(/C=N/NC(=O)CSc2nnc(-c3ccccc3)n2C)c1O	none
COc1cccc(C(=O)Nc2ccc(N3CCN(Cc4ccccc4)CC3)cc2)c1	TDP1 cell CPT inconclusive, IL1B secr inh inconclusive, DT40 TDP1 no CPT inconclusive, TGFb inhibitor inconclusive
O=C(CNC1C(=O)Nc2ccccc21)Sc1ccccc1 (stereo not drawn)	none
COCc1cc(N2CCOCC2)nc(-c2ccccc2)n1	TDP1 cell CPT 23.1µM, IL1B secr inh inconclusive, DT40 TDP1 no CPT inconclusive
CN(C)C(=O)N1CCC(C(=O)N2CCCC(C(=O)c3ccc(C(C)(C)C)cc3)C2)CC1 (stereo not drawn)	TDP1 cell CPT inconclusive, DT40 TDP1 no CPT 16.4µM, TGFb inhibitor inconclusive (no result: TDP1 inh)
CSc1cccc(Nc2cc(C(=O)NCCc3ccc(Cl)cc3)c3ccccc3n2)c1	TDP1 cell CPT 4.6µM, DT40 TDP1 no CPT 7.3µM, TGFb inhibitor 10µM (no result: IL1B secr inh)
COc1ccc2cc(S(=O)(=O)N3CCCC(C)C3)ccc2c1 (stereo not drawn)	TDP1 cell CPT inconclusive, IL1B secr inh inconclusive, DT40 TDP1 no CPT 23µM
Cc1ccc(NC(=O)NCc2cccnc2)cc1	IL1B secr inh -53.0
CCOc1ccc(NC(=O)CSc2nc3ccccc3c(=O)n2CCC(=O)NC2CCCCC2)cc1	none (no result: IL1B secr inh)
COc1cccc(NC(=O)c2ccc(CN3CCN(c4ccccc4)CC3)cc2)c1	TDP1 cell CPT inconclusive, DT40 TDP1 no CPT 18µM
Cc1nc2ncnn2c(C)c1CCC(=O)NCc1ccc(Cl)cc1	none (no result: IL1B secr inh)
COC(=O)Nc1ccc(SCC(=O)c2ccc(Cl)cc2)cc1	TDP1 cell CPT inconclusive, IL1B secr inh -61.9, DT40 TDP1 no CPT inconclusive
COc1c(F)c(F)c(C(=O)Nc2ccc(N3CCN(Cc4ccccc4)CC3)cc2)c(F)c1F	TDP1 cell CPT 16µM, DT40 TDP1 no CPT 11µM
CCC(C)[C@@H](CN(N=O)[C@@H](Cc1ccccc1)CN(C)N=O)N(CCc1ccccc1)N=O (stereo partly drawn)	TDP1 cell CPT 16µM, DT40 TDP1 no CPT 21µM
CCc1ccc(NS(=O)(=O)c2ccc3[nH]c4c(c3c2)CCCCCC4)cc1	TDP1 cell CPT inconclusive, DT40 TDP1 no CPT inconclusive, TGFb inhibitor inconclusive (no result: IL1B secr inh)
COC(=O)c1ccc(C23CC4(C2)[C@H](CN(Cc2ccc(C(F)(F)F)cc2)[C@@H]4c2ccccc2)C3c2ccc(Cl)nc2)cc1 (stereo partly drawn)	TDP1 cell CPT 9.2µM, DT40 TDP1 no CPT 10.3µM
Cc1ccc(-c2nnc(SCC(=O)N3CCCC3)o2)cc1C	none
COc1ccc(C)cc1NC(=O)C1CCN(S(=O)(=O)c2cccc3cccnc23)CC1	DT40 TDP1 no CPT inconclusive
Cn1c(N=NC(=O)c2ccccc2)c(O)c2ccccc21	TDP1 cell CPT inconclusive, DT40 TDP1 no CPT 23µM
